High-throughput results as filed in PubChem.
MCF10A rereplic: induces DNA re-replication in MCF 10a normal breast cells; MCF 10A DNA re-replication, Hoechst nuclear intensity, 48 h; Potency, µM (series often up to 46.1 µM), without a hit: at the highest dose activity, positive = re-replication, most hits filed as activators; 2.9% of 350,000 active; also: % of control where 0% means no effect; nearly all actives have a fitted effect of over 50% in size
KB-V1 MDR tox: KB-V1 MDR subline cytotoxicity. AID 1347076. KB-V1 MDR cells viability, CellTiter-Glo, 72 h. 3.4% of 400,000 active. Potency, µM (series often up to 46.1 µM), most hits filed as cytotoxic; also: % is scaled to controls: 0 for no effect and ±100 for the full control effect; nearly all actives have a fitted effect of over 60% in size
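KB-V1, DMEM (no phenol red) + 10% FBS; cpd pin-transferred, titration series; 72 h, 37 degrees C; CellTiter-Glo, luminescence. Data normalized, curve-fit.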
ALOX12 inh: blocks human arachidonate 12S-lipoxygenase; purified 12hLO, xylenol orange hydroperoxide absorbance; AID 1671190; Potency, µM (highest dose often 108 µM), without a hit: at the highest dose activity change, negative = inhibition, usual class: inhibitors; P18054; 1.1% of 580,000 active; also: % is scaled to controls: 0 for no effect and ±100 for the full control effect
Target sequence (P18054 whole entry, looked up): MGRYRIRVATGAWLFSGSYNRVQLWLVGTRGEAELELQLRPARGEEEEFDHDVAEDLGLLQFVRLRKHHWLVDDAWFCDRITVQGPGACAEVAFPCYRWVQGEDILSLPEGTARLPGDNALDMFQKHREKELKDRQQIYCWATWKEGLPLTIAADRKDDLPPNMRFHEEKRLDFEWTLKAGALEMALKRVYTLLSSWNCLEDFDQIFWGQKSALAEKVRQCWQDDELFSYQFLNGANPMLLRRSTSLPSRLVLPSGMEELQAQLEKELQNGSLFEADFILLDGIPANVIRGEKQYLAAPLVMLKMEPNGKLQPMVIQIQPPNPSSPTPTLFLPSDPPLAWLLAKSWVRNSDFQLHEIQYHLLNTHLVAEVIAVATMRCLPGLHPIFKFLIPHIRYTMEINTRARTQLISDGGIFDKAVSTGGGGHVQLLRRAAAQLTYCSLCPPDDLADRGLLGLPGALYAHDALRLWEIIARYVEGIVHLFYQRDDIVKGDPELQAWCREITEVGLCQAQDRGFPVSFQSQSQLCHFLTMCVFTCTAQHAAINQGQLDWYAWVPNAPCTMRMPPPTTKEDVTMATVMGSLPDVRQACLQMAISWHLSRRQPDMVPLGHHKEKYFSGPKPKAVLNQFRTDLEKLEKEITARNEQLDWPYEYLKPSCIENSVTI
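Hydroperoxide product was detected by ferrous iron/xylenol orange as the 573 to 405 nm absorbance ratio. Arachidonic acid at 40 uM (final) was turned over for 30 min at room temperature by 150 nM human 12hLO, pH 7.0 Hepes buffer, after 15 min compound preincubation.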
KB-3-1 tox: KB-3-1 parental cell cytotoxicity | KB-3-1 viability, CellTiter-Glo ATP luminescence, 72 h | Potency, µM (top dose mostly 46.1 µM), hits mostly cytotoxic | 1.4% of 400,000 active; also: % is scaled to controls: 0 for no effect and ±100 for the full control effect; nearly all actives have a fitted effect of over 60% in size
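Luminescent ATP read-out (CellTiter-Glo) measures survival of drug-naive KB-3-1 cells after 72 h compound exposure at 37 °C. Titration series was screened from lowest to highest concentration, with DMSO vehicle plates as background controls.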
SW480 rereplic: induces DNA re-replication in SW480 colon adenocarcinoma cells; Potency, µM (top dose mostly 46.1 µM), without a hit: at the highest dose re-replication activation, actives largely listed as activators; SW480 DNA re-replication, Hoechst DNA content imaging, 48 h; AID 624297; 1.8% of 340,000 active; also: % of control where 0% means no effect; nearly all actives have a fitted effect of over 55% in size
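SW480 cells exposed to compounds for 48 hr at 37 C, 5% CO2, then Hoechst-stained 40 min. Nuclear DNA content imaged by fluorescence scanning (405 nm excitation, 500-530 nm emission); re-replication scored as increased high-intensity nuclei.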
PINK1 modulator: changes PINK1 expression; PINK1 immunofluorescence, high-content cytometry, 24 h; Potency, µM (series often up to 76.6 µM), for the others: at the highest dose activation (PINK1 increase), most hits filed as activators; 0.2% of 410,000 active; active = well fitted activation curve with a large enough effect; inconclusive = small, poorly fitted or top-dose-only effect; cell line not stated here; also: % of control where 0% means no effect; nearly all actives have a fitted effect of over 65% in size
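Measures PINK1 amount and localization on or inside mitochondria by immunofluorescence. Stable cells get compounds at 5 concentrations for 24 hours before fixation and staining; CCCP controls included.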
The depositor's hits bear a star; i = inactive; ? = inconclusive; · = no result shown; ! = a repeat was not active; [ ] = another dose, or the depositor's remark. The list is not random: actives were taken first. Their share in the collection is about 5.8%. Unless noted, calls follow the shape of the dose curve; as a rule, active = well fitted curve in the direction sought with a large enough effect; inconclusive = small, poorly fitted or top-dose-only effect, or another doubt; inactive = no such curve, though single readings can be large; an effect the other way counts as inactive or inconclusive. Potency is read from the fitted curve at half-maximal effect.

SMILES	MCF10A rereplic	KB-V1 MDR tox	ALOX12 inh	KB-3-1 tox	SW480 rereplic	PINK1 modulator
CN(Cc1ccccc1)c1nc(N)c([N+](=O)[O-])c(NCc2ccccc2)n1	?	18µM*	-15%	?	-2%	?
Cc1ccc(CNC(=O)c2cccc(CS(C)=O)c2)cc1 (stereo unspecified)	·	·	21%	·	·	·
CC(OC(=O)c1cc(Br)ccc1O)C(=O)Nc1ccc(S(=O)(=O)N2CCCC2)cc1 (stereo unspecified)	?	23µM*	-24%	?	?	16µM*
N#C/C(=C\c1ccc(O)c(O)c1)C(=O)NCCCc1ccccc1	23%	?	28µM*!	i	?	0%
CCOC(=O)c1cc(-c2ccc(C)cc2)n(CCC(=O)N2CCN(c3ccccn3)CC2)c1C	?	1.2µM*	?	?	4%	8%
O=C(/C=C/c1ccco1)N1CCCC(c2ccccc2)C1 (stereo unspecified)	?	i	?	i	?	1%
CC(=O)c1ccc(N2CCN(c3ccc(C(F)(F)F)cn3)CC2)cc1	-53%	7.3µM*	-2%	?	-18%	22%
Cc1ccc(OC(F)F)c(NC(=O)Nc2cccc(C(F)(F)F)c2)c1	?	?	-7%	?	11µM*	?
Cc1cccc(NC(=O)CN2CCN(C(=O)C(C)Oc3ccc(C#N)cc3)CC2)c1C (stereo unspecified)	7%	i	0%	i	1%	3%
CC(=O)NC(Cc1cccc(C)c1)C(=O)NC1CCN(c2ncccc2[N+](=O)[O-])CC1 (stereo unspecified)	-4%	15µM*	-5%	i	-3%	1%
CCOC(=O)C(N)c1c(C)nn(-c2cccc(C(F)(F)F)c2)c1C (stereo unspecified)	·	·	-41%	·	·	·
COc1cc(/C=C(\C#N)c2ccccn2)ccc1OCc1ccccc1Cl	?	10µM*	-21%	i	-2%	10%
Cc1ccc(-c2noc(-c3cccnc3NC(C)c3ccccc3)n2)cc1 (stereo unspecified)	·	·	-4%	·	·	·
CS(=O)(=O)c1ccccc1C(=O)N(CCc1ccccc1)Cc1ccccc1	14%	?	-14%	i	6%	2%
CCN(CC)S(=O)(=O)c1ccc(N2CCN(C)CC2)c(NC(=O)Nc2ccc(C)cc2)c1	12µM*	i	?	i	2%	5%
CC(C)CNS(=O)(=O)c1ccc(S(=O)(=O)N2CCC3(CC2)OCCO3)cc1	-57%	15µM*	-19%	i	0.18µM*	5%
CCC(=O)Nc1cccc(NC(=O)c2ccc(C)c([N+](=O)[O-])c2)c1	22%	15µM*	5%	i	1%	5%[38.3 µM]
Cn1c(=O)c2c(nc(CN3CCc4ccccc4C3)n2Cc2ccc(Cl)cc2)n(C)c1=O	?	i	-19%	i	3%	-4%[38.3 µM]
O=C(/C=C/c1cn(-c2ccccc2)nc1-c1cccnc1)N1CCCC1	-1%	i	-28%	i	-2%	2%
O=[N+]([O-])c1ccc(Cl)c(CN2CCC(O)CC2)c1	-4%	i	-12%	i	-2%	-1%
CC(C)(C)NC(=S)N/N=C\c1ccc(-c2ccc([N+](=O)[O-])cc2)o1	16µM*	i	45µM*	?	21µM*	10%
CCOc1ccc(C(=O)NCC(=O)N2CC=C(c3ccccc3)CC2)cc1OCC	8%	i	?	i	0%	0%
CCOC(=O)c1nc2ccccc2nc1NCc1ccco1	·	·	-11%	·	·	·
O=C(N/N=C\c1ccc(-c2ccc([N+](=O)[O-])cc2)o1)C1COc2ccccc2O1 (stereo unspecified)	21µM*	?	-23%	i	8%	1%
C#CCOCCOCCOCCNc1nc(N2CCOCC2)nc(N2CCN(C(=O)[C@H](CCCCN)n3cc(CCCC)nn3)CC2)n1	25%	i	35µM*	i	-39%[9.22 µM]	-1%
SMILES	MCF10A rereplic	KB-V1 MDR tox	ALOX12 inh	KB-3-1 tox	SW480 rereplic	PINK1 modulator
Cc1ccc(S(=O)(=O)NC(C)(C)CN2CCNCC2)cc1	?	i	7%	i	21µM*	1%
CC(C)NC(=O)NC1CC2(CCN(Cc3ccc(O)cc3)CC2)c2ccccc21 (stereo unspecified)	·	·	5%[6.33 µM]	·	·	·
CCC(=O)N/N=C/c1ccc(-c2ccc([N+](=O)[O-])cc2)o1	16%	i	?	i	5%	-2%
COc1cccc2cc(C(=O)/C=C/c3ccc(C#N)cc3)oc12	·	·	54%	·	·	·
O=C(Nc1nc2ccccc2n1Cc1ccccc1)c1ccc(COc2ccccc2[N+](=O)[O-])o1	?	?	18%	i	?	?
O=C(C=Cc1cccc(Cl)c1)c1ccccc1	18µM*	?	-9%	?	15µM*	-5%
CC(C)CN1C(=O)c2ccccc2C(C(=O)Nc2ccncc2)C12CCCC2 (stereo unspecified)	·	·	48%	·	·	·
O=C(c1nn(Cc2ccccc2)c(=O)c2ccccc12)N1CCCC1c1ccc2c(c1)OCCCO2 (stereo unspecified)	·	·	-2%	·	·	·
O=C(NCCc1ccc(Cl)cc1)c1nc(-c2ccc(Cl)cc2)c2ccccn12	·	·	16%	·	·	·
Cc1ccc(NC(=O)CSc2nc3ccccc3c(=O)n2CCn2cc(Cl)cn2)cc1	·	·	5%	·	·	·
Cc1ccccc1NC(=O)CNc1nc(Nc2ccccc2)nc(Nc2ccccc2)n1	·	·	16µM*	·	·	·
Cc1ccc(-n2c(C)nc3c(cnn3-c3ccc(C)c(C)c3)c2=O)cc1C	-3%	i	?	i	15%	0%
C[C@H]1[C@@H]2[C@@H](O)C([C@H](C)C(=O)NCc3cccs3)CC[C@@]2(C)CC[C@@H]1NC(=O)C1CCCCC1 (stereo partly specified)	·	·	54%	·	·	·
CC(=O)N1N=C(c2ccc(Cl)cc2)CC1c1ccco1 (stereo unspecified)	6%	i	0%	i	-4%	-3%
COc1ccc(-c2noc(-c3cccn3CC(=O)N3CCC(C)CC3)n2)cc1F	·	·	10%	·	·	·
CCc1cc(=O)n2[nH]c(-c3ccccc3)c(-c3ccccc3)c2n1	?	i	-16%	?	21µM*	-2%
CCS(=O)(=O)N1CCc2cc(C(=O)N3CCN(c4cccc(C(F)(F)F)c4)CC3)ccc21	·	?	?	16µM*	·	0%
